According to PMC5540273 (PLoS ONE, 2017):

Legend:
Conditions in all cases: concentration: 1 μM,replicates: in singlicate; n = 1
NIM1 = system: T1, NIM1
T1 construct: gene MGC42105

NLK = system: NLK
OSR1 = system: T2, OSR1
T2 construct: gene OXSR1

PAK1 = system: PAK1
PAK2 = system: PAK2
PAK3 = system: PAK3
PAK4 = system: PAK4
PAK6 = system: PAK6
PAK7 = system: PAK7
PCTK1 = system: T3, PCTK1
T3 construct: gene CDK16

PCTK2 = system: T4, PCTK2
T4 construct: gene CDK17

PCTK3 = system: T5, PCTK3
T5 construct: gene CDK18

PDGFRA = system: PDGFRA
PDGFRB = system: PDGFRB
PDPK1 = system: PDPK1
PFTAIRE2 = system: PFTAIRE2
PFTK1 = system: T6, PFTK1
T6 construct: gene CDK14

PHKG1 = system: PHKG1
PHKG2 = system: PHKG2
PIK3C2B = system: PIK3C2B
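Also: KINOMEscan kinase panel screen.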

| SMILES | %Inh (NIM1) [%] | %Inh (NLK) [%] | %Inh (OSR1) [%] | %Inh (PAK1) [%] | %Inh (PAK2) [%] | %Inh (PAK3) [%] | %Inh (PAK4) [%] | %Inh (PAK6) [%] | %Inh (PAK7) [%] | %Inh (PCTK1) [%] | %Inh (PCTK2) [%] | %Inh (PCTK3) [%] | %Inh (PDGFRA) [%] | %Inh (PDGFRB) [%] | %Inh (PDPK1) [%] | %Inh (PFTAIRE2) [%] | %Inh (PFTK1) [%] | %Inh (PHKG1) [%] | %Inh (PHKG2) [%] | %Inh (PIK3C2B) [%] |
| --- | --- | --- | --- | --- | --- | --- | --- | --- | --- | --- | --- | --- | --- | --- | --- | --- | --- | --- | --- | --- |
| Cc1n[nH]c2cc(Nc3ccnc(Nc4cccc(CN5CCOCC5)c4)n3)ccc12 [GW682569] | 22 | 18 | 0 | 0 | 0 | 0 | 2 | 1 | 20 | 0 | 12 | 8 | 75 | 95.4 | 0 | 7 | 20 | 0 | 0 | 0 |
| c1ccc(Oc2ccc(Nc3ccnc4ccc(-c5ccccn5)cc34)cc2)cc1 [GW407034] | 17 | 13 | 57 | 20 | 11 | 0 | 0 | 0 | 7 | 8 | 0 | 17 | 0 | 34 | 0 | 0 | 15 | 0 | 0 | 4 |
| CC(=O)Nc1nc2cnc(Nc3cc(NC(=O)c4cccc(CC(C)(C)C#N)c4)ccc3C)nc2s1 | 23 | 1 | 41 | 25 | 25 | 28 | 8 | 21 | 2 | 25 | 47 | 29 | 99 | 100 | 39 | 31 | 14 | 19 | 0 | 14 |
| CN1CCN(CCCNc2nccc(-c3c(-c4ccc(F)cc4)nn4cc(C(N)=O)ccc34)n2)CC1 [GW622475] | 9 | 70 | 19 | 26 | 22 | 34 | 0 | 7 | 24 | 6 | 20 | 12 | 0 | 63 | 0 | 33 | 11 | 14 | 26 | 8 |
| COc1cccc(CNC(=O)NC2CCN(c3ccnc(Nc4cc(OC)c(OC)c(OC)c4)n3)C2)c1 (stereo not drawn) [GSK1379765] | 21 | 0 | 3 | 0 | 8 | 11 | 0 | 0 | 1 | 3 | 0 | 0 | 6 | 51 | 4 | 16 | 11 | 15 | 0 | 0 |
| Cn1ccc2ncnc(Oc3ccc(NC(=O)Nc4ccnc(C(F)(F)F)c4)c(Cl)c3)c21 | 0 | 14 | 0 | 23 | 13 | 100 | 7 | 0 | 0 | 21 | 0 | 0 | 97 | 100 | 0 | 5 | 0 | 24 | 8 | 0 |
| CCCC(=O)Nc1n[nH]c2ncccc12 [SB-601436] | 0 | 0 | 0 | 0 | 17 | 0 | 0 | 0 | 0 | 0 | 0 | 0 | 0 | 0 | 0 | 14 | 9 | 0 | 0 | 0 |
| COc1cc2ncn(-c3cc(OCC4CCCCC4)c(C(N)=O)s3)c2cc1OC [GSK204559] | 3 | 0 | 15 | 9 | 17 | 18 | 0 | 0 | 1 | 3 | 0 | 21 | 2 | 66 | 17 | 34 | 24 | 4 | 18 | 0 |
| COc1cccc(C2=C(Nc3cccc(Cl)c3)C(=O)NC2=O)c1 [SB-341556] | 3 | 5 | 27 | 4 | 19 | 100 | 0 | 0 | 8 | 9 | 0 | 6 | 0 | 17 | 0 | 8 | 0 | 0 | 0 | 0 |
| Cl.Cl.NC[C@H](CC1CCCCC1)NC(=O)c1ccc(-c2ccnc3[nH]ccc23)s1 [GSK1581428] | 14 | 12 | 19 | 22 | 38 | 94.8 | 34 | 62 | 68 | 6 | 0 | 0 | 80 | 97.3 | 18 | 32 | 31 | 36 | 13 | 0 |
| O=C(Nc1cccc(Oc2ccc3nccn3n2)c1)Nc1cccc(C(F)(F)F)c1 | 14 | 19 | 0 | 0 | 0 | 0 | 0 | 5 | 0 | 0 | 0 | 8 | 99.8 | 100 | 0 | 0 | 1 | 14 | 0 | 12 |
| CCN1CCN(CCCC(=O)Nc2n[nH]c3nc(-c4ccc(O)cc4)c(Br)cc23)CC1 [SB-731579] | 3 | 0 | 0 | 0 | 33 | 36 | 61 | 0 | 7 | 56 | 40 | 41 | 39 | 99.4 | 0 | 11 | 31 | 0 | 2 | 0 |
| C[C@@H]1CNc2c(sc3ccc4nc(-c5ccncc5)ccc4c23)C(=O)N1 | 0 | 0 | 9 | 0 | 5 | 9 | 24 | 9 | 0 | 0 | 6 | 0 | 72 | 56 | 0 | 0 | 0 | 39 | 55 | 0 |
| COc1cc(Nc2nccc(N3CCC(NC(=O)c4cccc(C#N)c4)C3)n2)cc(OC)c1OC (stereo not drawn) [GSK1379751] | 16 | 7 | 2 | 2 | 0 | 0 | 0 | 0 | 1 | 0 | 0 | 0 | 0 | 70 | 0 | 0 | 3 | 0 | 0 | 0 |
| Cc1ccc(Nc2ccnc(Nc3ccc4c(c3)CS(=O)(=O)C4)n2)cc1O.Cl [GW579362] | 17 | 97.5 | 46 | 26 | 29 | 20 | 0 | 28 | 56 | 17 | 35 | 16 | 92.8 | 100 | 38 | 15 | 27 | 0 | 1 | 4 |
| O=c1[nH]cc(-c2ccc(O)cc2)c2sc(-c3ccncc3)cc12 [GSK1033723] | 4 | 11 | 3 | 14 | 5 | 11 | 0 | 4 | 5 | 1 | 12 | 17 | 0 | 18 | 0 | 11 | 18 | 7 | 22 | 0 |
| COc1cc2nccc(Nc3ccc(Oc4ccccc4)cc3)c2cc1OC.Cl [GI261656] | 5 | 0 | 0 | 0 | 0 | 0 | 0 | 0 | 3 | 0 | 0 | 0 | 77 | 92 | 0 | 5 | 9 | 0 | 6 | 0 |
| C[C@@H](Oc1cc(-n2cnc3cc(-c4cnn(C)c4)ccc32)sc1C(N)=O)c1ccccc1Cl [GSK580432] | 64 | 0 | 12 | 0 | 13 | 63 | 0 | 2 | 0 | 0 | 0 | 19 | 84 | 99.8 | 75 | 7 | 7 | 0 | 47 | 0 |
| O=C(NOCC1CC1)c1cc(Br)c(F)c(F)c1Nc1ccc(I)cc1Cl | 25 | 0 | 0 | 2 | 12 | 16 | 0 | 0 | 0 | 0 | 0 | 0 | 0 | 13 | 9 | 0 | 0 | 0 | 0 | 0 |
| CN(c1cccc(CNc2nc(Nc3ccc4c(c3)CC(=O)N4)ncc2C(F)(F)F)c1)S(C)(=O)=O | 0 | 8 | 0 | 15 | 42 | 0 | 11 | 14 | 13 | 0 | 2 | 4 | 34 | 72 | 65 | 10 | 17 | 40 | 18 | 0 |
| CC(C)S(=O)(=O)N1CCN(Cc2ccc3c(c2)nc(NC(=O)c2ccsc2)n3C[C@H](O)c2ccccc2)CC1 [GW635815] | 20 | 0 | 10 | 22 | 27 | 15 | 44 | 9 | 35 | 0 | 0 | 4 | 0 | 38 | 4 | 19 | 0 | 64 | 43 | 0 |
